Several values for one entry are separate records, joined by “and”; a condition that tells them apart may be missing. Identical values can stand only once. Results filed as inconclusive are left out. Activity calls are given as the source filed them. Unless noted, calls follow the shape of the dose curve; as a rule, active = well fitted curve in either direction with a large enough effect (not every such curve was filed as active); inconclusive = small, poorly fitted or top-dose-only effect, or another doubt; inactive = flat fitted curve, though single readings scatter.
Tests used:
[1] = biological target: Lysosomal acid glucosylceramidase (Homo sapiens) (UniProt P04062); assay: Glucocerebrosidase-p2 (AID 348; in the data active = potency below about 10 µM; also: potency is read from the fitted curve at half-maximal effect); conditions: purified GBA, blue fluorogenic substrate, 40 min
Method in brief: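 Compounds titrated from 0.6 nM upwards against 0.2 nM enzyme in pH 5.9 citric acid/KH2PO4, taurocholate, tween-20; blue fluorogenic substrate 80 uM, 40 min room temperature, stopped and read Ex 365/Em 440 for AC50.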

[2] = AP1 Signaling Pathway (AID 357); conditions: ME-180 AP-1-bla reporter, EGF-induced, beta-lactamase ratio, 5 h; at 7.69 µM (top of the series) unless noted;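 also: ME-180 reporter cells stimulated with EGF at its EC50 level; % is scaled to controls: 0 for no effect and ±100 for the full control effect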
Method in brief: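 First, ME-180 AP-1-bla cells were cultured overnight at 37 °C in low-serum Opti-MEM. Next, titrated compounds with EC50 EGF were incubated 5 hours. Finally, CCF4 was added for 2.5 hours and the 460/530 nm ratio recorded.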

[3] = NFAT Signaling Pathway (AID 444); conditions: Jurkat NFAT-bla M1, carbachol, beta-lactamase ratio, 5 h; at 7.69 µM (top of the series) unless noted;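 also: carbachol stimulus at about its EC50 of 1 µM final; % is scaled to controls: 0 for no effect and ±100 for the full control effect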
Method in brief: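 Jurkat cells with NFAT-driven β-lactamase reporter and co-expressed M1 receptor, stimulated with carbachol (final 1 uM, ~EC50), compound titration, 5 h at 37 °C. CCF4 loaded 1 h at RT; 460/530 nm ratio gave %activity and AC50.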

[4] = Stat Signaling Pathway (AID 446); conditions: ME-180 SIE beta-lactamase reporter, IL-6 stimulated, 5 h; at 7.69 µM (top of the series) unless noted;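 also: ME-180 cervical cancer cells given 40 pM IL-6 alongside compound; SIE-controlled beta-lactamase reporter measured as 460/530 nm FRET emission ratio; % is scaled to controls: 0 for no effect and ±100 for the full control effect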
Method in brief: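 ME-180 SIE-bla cells; overnight plating; cpd + IL-6 40 pM, 5 h, 37 C; LiveBLAzer 2.5 h RT; 460/530 nm emission ratio. Normalized to 300 pM IL-6 and 125 nM JAK inhibitor controls.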

[5] = biological target: Glucocorticoid receptor (Homo sapiens) (UniProt P04150); assay: GR-GFP Redistribution (AID 450;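 active = compounds whose dose series gives a full or clear partial fitted curve of increased nuclear translocation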; also: potency is read from the fitted curve at half-maximal effect); conditions: U2OS GR-GFP nuclear translocation, laser cytometry, 2 h
[6] = biological target: Glucocorticoid receptor (Homo sapiens) (UniProt P04150); assay: GR-EFC Redistribution (AID 451; calls by dose curve; also: potency is read from the fitted curve at half-maximal effect); conditions: CHO-K1 GR-EFC translocation, beta-gal luminescence, 2 h
Method in brief: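 CHO-K1 cells expressing nuclear EA and GR-ED fragments of b-gal; compounds titrated up to 46 uM final, 2 h at 37 C. GR nuclear translocation read as complemented b-gal luminescence after 1 h RT detection.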

[7] = biological target: Mitogen-activated protein kinase 10 (Mus musculus) (UniProt Q61831); assay: JNK3 AlphaScreen Assay (AID 530); conditions: JNK3 lysate, c-Jun phosphorylation; series mostly up to 11.4 µM;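 also: kinase came from lysate of stimulated human HepG2 cells; signal reports phosphorylation of biotinylated GST-cJun 1-79 at Ser73 with 10 µM ATP; % is scaled to controls: 0 for no effect and ±100 for the full control effect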
Method in brief: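 Pre-activated (IL-1β/TNFα) JNK3 in HepG2 lysates phosphorylates biotin-GST-cJun(1-79), 10 uM ATP; anti-phospho-cJun(Ser73) AlphaScreen read at room temperature, pH 7.6 Tris buffer. Compounds pre-incubated 15 min as titrations.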

[8] = biological target: 3',5'-cyclic-AMP phosphodiesterase 4B (Homo sapiens) (UniProt Q07343); assay: qHTS Assay for Inhibitors of PDE-IV (AID 607; active = well fitted activation curve with a large enough effect in the main read-out, with a control signal flat, not every such curve was filed as active; also: % of control where 0% means no effect); conditions: HEK293 ACTOne CNG channel cells, membrane potential fluorescence; series mostly up to 22.9 µM
Method in brief: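 ACTOne HEK293 cells carry a modified cAMP-gated CNG channel and express endogenous PDE4; plated 1000 cells/well, compounds up to 22.9 uM final. Membrane-potential dye fluorescence (ex 535/em 590) was read; parental cells received 10 uM forskolin + 100 uM RO 20-1724.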

Chain of Lysosomal acid glucosylceramidase (Homo sapiens) (P04062 whole entry, looked up): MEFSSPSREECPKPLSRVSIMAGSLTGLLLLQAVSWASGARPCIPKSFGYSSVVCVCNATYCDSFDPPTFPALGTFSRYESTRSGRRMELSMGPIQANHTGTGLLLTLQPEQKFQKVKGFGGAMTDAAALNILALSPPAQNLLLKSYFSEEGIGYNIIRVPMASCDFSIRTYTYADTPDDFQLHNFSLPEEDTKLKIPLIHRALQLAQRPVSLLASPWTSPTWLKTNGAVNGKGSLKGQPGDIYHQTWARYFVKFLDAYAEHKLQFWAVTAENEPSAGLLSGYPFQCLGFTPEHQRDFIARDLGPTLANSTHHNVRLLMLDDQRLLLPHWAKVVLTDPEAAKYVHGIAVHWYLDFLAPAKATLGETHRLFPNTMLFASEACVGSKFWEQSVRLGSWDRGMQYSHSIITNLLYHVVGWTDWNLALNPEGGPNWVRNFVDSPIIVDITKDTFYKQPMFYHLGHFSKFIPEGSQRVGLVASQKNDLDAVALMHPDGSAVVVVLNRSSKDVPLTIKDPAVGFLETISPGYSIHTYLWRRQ
Chain of Glucocorticoid receptor (Homo sapiens) (P04150 whole entry, looked up, the tested form may be a part): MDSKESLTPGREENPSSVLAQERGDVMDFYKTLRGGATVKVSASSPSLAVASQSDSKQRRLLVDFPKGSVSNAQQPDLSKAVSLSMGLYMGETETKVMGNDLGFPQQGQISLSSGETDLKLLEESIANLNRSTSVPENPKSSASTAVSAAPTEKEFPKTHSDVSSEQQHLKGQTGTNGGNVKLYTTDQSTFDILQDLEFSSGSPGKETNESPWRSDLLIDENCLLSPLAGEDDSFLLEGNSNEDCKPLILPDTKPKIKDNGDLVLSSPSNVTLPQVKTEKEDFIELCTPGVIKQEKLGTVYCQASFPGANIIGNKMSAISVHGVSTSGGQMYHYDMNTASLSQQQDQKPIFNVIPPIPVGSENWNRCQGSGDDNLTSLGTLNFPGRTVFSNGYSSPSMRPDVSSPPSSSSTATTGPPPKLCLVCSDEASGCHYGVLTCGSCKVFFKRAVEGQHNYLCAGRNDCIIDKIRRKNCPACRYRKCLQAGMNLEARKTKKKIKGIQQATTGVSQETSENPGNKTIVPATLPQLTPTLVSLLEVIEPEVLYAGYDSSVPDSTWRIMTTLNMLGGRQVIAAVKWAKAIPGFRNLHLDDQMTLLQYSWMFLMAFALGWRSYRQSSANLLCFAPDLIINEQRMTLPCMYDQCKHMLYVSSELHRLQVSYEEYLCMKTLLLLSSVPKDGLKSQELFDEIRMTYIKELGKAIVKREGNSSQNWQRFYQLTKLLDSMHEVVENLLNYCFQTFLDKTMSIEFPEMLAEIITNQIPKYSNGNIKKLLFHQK
Chain of 3',5'-cyclic-AMP phosphodiesterase 4B (Homo sapiens) (Q07343 whole entry, looked up): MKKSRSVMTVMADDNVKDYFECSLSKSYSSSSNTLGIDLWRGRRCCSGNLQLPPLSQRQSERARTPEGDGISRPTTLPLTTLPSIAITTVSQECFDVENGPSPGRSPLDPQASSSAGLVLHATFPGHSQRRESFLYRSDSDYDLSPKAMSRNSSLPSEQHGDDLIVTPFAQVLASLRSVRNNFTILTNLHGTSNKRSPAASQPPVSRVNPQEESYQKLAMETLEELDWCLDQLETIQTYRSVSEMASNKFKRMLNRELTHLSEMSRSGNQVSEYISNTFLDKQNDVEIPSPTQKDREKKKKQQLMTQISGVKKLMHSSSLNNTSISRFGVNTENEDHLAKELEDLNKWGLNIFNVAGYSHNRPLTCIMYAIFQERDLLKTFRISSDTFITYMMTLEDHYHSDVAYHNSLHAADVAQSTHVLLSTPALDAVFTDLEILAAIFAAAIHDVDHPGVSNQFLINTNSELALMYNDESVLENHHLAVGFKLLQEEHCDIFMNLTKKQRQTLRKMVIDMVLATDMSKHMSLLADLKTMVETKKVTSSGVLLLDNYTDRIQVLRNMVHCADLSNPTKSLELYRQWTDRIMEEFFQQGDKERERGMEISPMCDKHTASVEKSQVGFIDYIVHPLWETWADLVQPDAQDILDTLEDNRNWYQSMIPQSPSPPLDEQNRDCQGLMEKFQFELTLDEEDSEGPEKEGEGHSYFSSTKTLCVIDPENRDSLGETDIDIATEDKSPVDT

Nc1nc(SCC(=O)c2ccc(Br)cc2)c2[nH]cnc2n1
inactive: Potency [1] > 11.4 µM | activity change, negative = inhibition [2] -11.1% | activity change, negative = inhibition [3] 23.5% | activity, negative = inhibition [4] 1.94% | Potency [5] > 46 µM | Potency [6] > 9.22 µM | Potency [7] | Potency [8]

O=C(CN1C(=O)c2ccccc2C1=O)[C@@H](O)CN1C(=O)c2ccccc2C1=O
inactive: Potency [1] > 11.4 µM | activity change, negative = inhibition [2] -10.3% | activity change, negative = inhibition [3] 13.9% | activity, negative = inhibition [4] -0.0648% | Potency [5] > 46 µM | Potency [6] > 9.22 µM | Potency [7] | Potency [8]

COC(=O)[C@@H]1C(O)[C@@H](C(=O)OC)[C@H](C)N(C)[C@@H]1C (stereo partly drawn)
inactive: Potency [1] > 11.4 µM | activity change, negative = inhibition [2] 3.71% | activity change, negative = inhibition [3] 14.1% | activity, negative = inhibition [4] -1.12% | Potency [5] > 46 µM | Potency [6] > 9.22 µM | Potency [7] | Potency [8]

C[C@H]1[C@H](C)CC[C@]2(C(=O)O)CC[C@]3(C)C(=CC[C@@H]4[C@]5(C)C[C@H](O)[C@@H](O)[C@@](C)(CO)[C@@H]5[C@H](O)C[C@@]43C)[C@H]12
inactive: Potency [1] > 11.4 µM | activity change, negative = inhibition [2] -6.13% | activity change, negative = inhibition [3] 27.7% | activity, negative = inhibition [4] 8.93% | Potency [5] > 46 µM | Potency [6] > 9.22 µM | Potency [7] | Potency [8]

O=c1ccc(-c2ccccc2)n[nH]1
inactive: Potency [1] > 11.4 µM | activity change, negative = inhibition [2] 1.12% | activity change, negative = inhibition [3] -2.18% | activity, negative = inhibition [4] -3.27% | Potency [5] > 46 µM | Potency [6] > 9.22 µM | Potency [7] | Potency [8]

CC(=O)Nc1ccccc1C=C1c2ccccc2-c2ccccc21
inactive: Potency [1] > 11.4 µM | activity change, negative = inhibition [2] -4.76% | activity change, negative = inhibition [3] 18% | activity, negative = inhibition [4] -16.5% | Potency [5] > 46 µM | Potency [6] > 9.22 µM | Potency [7] | Potency [8]

N=C(N)SCCc1ccccn1
inactive: Potency [1] > 11.4 µM | activity change, negative = inhibition [2] -8.38% and 0.949% | activity change, negative = inhibition [3] 3.85% and 12.3% | activity, negative = inhibition [4] -5.15% and -3.19% | Potency [5] > 46 µM | Potency [6] > 9.22 µM | Potency [7] | Potency [8]

OC(Cc1cccnc1)(c1ccccc1)c1ccccc1
inactive: Potency [1] > 11.4 µM | activity change, negative = inhibition [2] 5.37% | activity change, negative = inhibition [3] -25.6% | activity, negative = inhibition [4] -5.74% | Potency [5] > 46 µM | Potency [6] > 9.22 µM | Potency [7] | Potency [8]

O=C(O)[C@H]1O[C@H]1C(=O)O
inactive: Potency [1] > 11.4 µM | activity change, negative = inhibition [2] 7.85% | activity change, negative = inhibition [3] -1.75% | activity, negative = inhibition [4] 2.71% | Potency [5] > 46 µM | Potency [6] > 9.22 µM | Potency [7] | Potency [8]

CN(C)c1ccc2nc3c(C(=O)O)cc(=O)c(O)c-3oc2c1
inactive: Potency [1] > 11.4 µM | activity change, negative = inhibition [2] -7.19% | activity change, negative = inhibition [3] 4.18% | activity, negative = inhibition [4] -14.8% | Potency [5] > 46 µM | Potency [6] > 9.22 µM | Potency [7] | Potency [8]

O=C(O)C[C@@H](C(=O)O)C1c2ccccc2-c2ccccc21
inactive: Potency [1] > 11.4 µM | activity change, negative = inhibition [2] -0.496% | activity change, negative = inhibition [3] -1.69% | activity, negative = inhibition [4] -5.83% | Potency [5] > 46 µM | Potency [6] > 9.22 µM | Potency [7] | Potency [8]

O=C(O)C1C(C(=O)O)C(C(=O)O)C1C(=O)O (stereo not drawn)
inactive: Potency [1] > 11.4 µM | activity change, negative = inhibition [2] -0.701% | activity change, negative = inhibition [3] -1.31% | activity, negative = inhibition [4] 0.791% | Potency [5] > 46 µM | Potency [6] > 9.22 µM | Potency [7] | Potency [8]

O=C1CC[C@](CCc2nc3ccccc3[nH]2)(c2ccccc2)C(=O)N1
inactive: Potency [1] > 11.4 µM | activity change, negative = inhibition [2] 1.26% | activity change, negative = inhibition [3] 7.74% | activity, negative = inhibition [4] 3.31% | Potency [5] > 46 µM | Potency [6] > 9.22 µM | Potency [7] | Potency [8]

[N-]=[N+]=CC(=O)COC(=O)c1ccccc1
inactive: Potency [1] > 11.4 µM | activity change, negative = inhibition [2] 9.2% | activity change, negative = inhibition [3] 16.5% | activity, negative = inhibition [4] -0.859% | Potency [5] > 46 µM | Potency [6] > 9.22 µM | Potency [7] | Potency [8]

COc1cccc(CSCC(=O)O)c1
inactive: Potency [1] > 11.4 µM | activity change, negative = inhibition [2] -5.92% | activity change, negative = inhibition [3] 6.63% | activity, negative = inhibition [4] 6.95% | Potency [5] > 46 µM | Potency [6] > 9.22 µM | Potency [7] | Potency [8]

COc1c2c(c3c(c1CCC(=O)O)OC(C)(C)C=C3)OC(C)(C)C=C2
inactive: Potency [1] > 11.4 µM | activity change, negative = inhibition [2] -1.7% | activity change, negative = inhibition [3] 13.1% | activity, negative = inhibition [4] -3.06% | Potency [5] > 46 µM | Potency [6] > 9.22 µM | Potency [7] | Potency [8]

CCON=C1C(C)(C)C(C)(C)C(C)(C)C1(C)C
inactive: Potency [1] > 11.4 µM | activity change, negative = inhibition [2] 1.12% | activity change, negative = inhibition [3] 6.28% | activity, negative = inhibition [4] -3.9% | Potency [5] > 46 µM | Potency [6] > 9.22 µM | Potency [7] | Potency [8]

O=C(O)/C=C\C=C/c1ccc2c(c1)OCO2
inactive: Potency [1] > 11.4 µM | activity change, negative = inhibition [2] 6.54% | activity change, negative = inhibition [3] 5.9% | activity, negative = inhibition [4] 1.24% | Potency [5] > 46 µM | Potency [6] > 9.22 µM | Potency [7] | Potency [8]

CO[C@@H]1/C=C\O[C@]2(C)Oc3c(C)c(O)c4c(O)c(c(CN(C)C)c(O)c4c3C2=O)NC(=O)/C(C)=C\C=C[C@@H](C)[C@@H](O)[C@H](C)[C@@H](O)[C@H](C)[C@H](OC(C)=O)[C@@H]1C
inactive: Potency [1] > 11.4 µM | activity change, negative = inhibition [2] -3.25% | activity change, negative = inhibition [3] 17.6% | activity, negative = inhibition [4] -2.18% | Potency [5] > 46 µM | Potency [6] > 9.22 µM | Potency [7] | Potency [8]

c1cncc(CNCc2cccnc2)c1
inactive: Potency [1] > 11.4 µM | activity change, negative = inhibition [2] -1.94% | activity change, negative = inhibition [3] 2.26% | activity, negative = inhibition [4] 12.4% | Potency [5] > 46 µM | Potency [6] > 9.22 µM | Potency [7] | Potency [8]

CN1CCN(CCCNN)CC1
inactive: Potency [1] > 11.4 µM | activity change, negative = inhibition [2] 3.15% | activity change, negative = inhibition [3] 0.682% | activity, negative = inhibition [4] 1.99% | Potency [5] > 46 µM | Potency [6] > 9.22 µM | Potency [7] | Potency [8]

O=C(O)[C@@H]1[C@@H]2O[C@H]([C@@H](Br)[C@H]2Br)[C@H]1C(=O)O
inactive: Potency [1] > 11.4 µM | activity change, negative = inhibition [2] 7.44% | activity change, negative = inhibition [3] 2.42% | activity, negative = inhibition [4] -2.12% | Potency [5] > 46 µM | Potency [6] > 9.22 µM | Potency [7] | Potency [8]

C[C@H](NCCN(C)C)[C@@H]1CCC2C3CCc4cc(O)ccc4[C@H]3CCC21C (stereo partly drawn)
inactive: Potency [1] > 11.4 µM | activity change, negative = inhibition [2] 3.21% | activity change, negative = inhibition [3] -1% | activity, negative = inhibition [4] -5.94% | Potency [5] > 46 µM | Potency [6] > 9.22 µM | Potency [7] | Potency [8]

CC(=O)[C@H]1CC[C@@H]2[C@]1(C)CC=C1[C@]23C=C[C@]2(C[C@H](O)CC[C@@]12C)[C@H](C(=O)O)[C@@H]3C(=O)O
inactive: Potency [1] > 11.4 µM | activity change, negative = inhibition [2] -6.74% | activity change, negative = inhibition [3] 13% | activity, negative = inhibition [4] 3.06% | Potency [5] > 46 µM | Potency [6] > 9.22 µM | Potency [7] | Potency [8]

NC(=O)[C@@H]1CCCNC1
inactive: Potency [1] > 11.4 µM | activity change, negative = inhibition [2] 9.79% | activity change, negative = inhibition [3] 6.45% | activity, negative = inhibition [4] 14.3% | Potency [5] > 46 µM | Potency [6] > 9.22 µM | Potency [7] | Potency [8]

C[C@H](Br)C(=O)Nc1ccc(C(=O)O)c(O)c1
inactive: Potency [1] > 11.4 µM | activity change, negative = inhibition [2] 1.78% | activity change, negative = inhibition [3] -22.6% | activity, negative = inhibition [4] -4.23% | Potency [5] > 46 µM | Potency [6] > 9.22 µM | Potency [7] | Potency [8]

— PubChem BioAssay (NCATS)
